Data as given in PubChem BioAssay (NCI).
About 79,000 compounds went through this panel and 15% of them were active in at least one assay; those are over-represented in the sample as a whole. No stated cut-off is given here; in the data, active means growth inhibition above about 70%; inactive means the rest.

Experiments:
[1] = NCI Yeast Anticancer Drug Screen. Data for the rad50 strain (AID 155);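 further: 0% = growth of vehicle-only cultures of the same strain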; conditions: S. cerevisiae rad50 strain growth inhibition; at 50.0 µM; hits give high values
Method in brief: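 Genetically altered yeast (DNA repair pathway); compound treatment; growth inhibition vs vehicle ctrl.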

[2] = NCI Yeast Anticancer Drug Screen. Data for the mec2-1 strain (AID 157); conditions: S. cerevisiae mec2-1 strain, at 50.0 µM, hits give high values
Method in brief: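 Yeast mec2-1 mutant treated with compound. Readout: growth inhibition vs vehicle controls.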

[3] = NCI Yeast Anticancer Drug Screen. Data for the sgs1 mgt1 strain (AID 161);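 further: 0% = growth of cultures given vehicle only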; conditions: S. cerevisiae sgs1 mgt1 strain, at 50.0 µM, hits give high values
Method in brief: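 Genetically altered yeast, compound exposure, growth inhibition relative to vehicle.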

[4] = NCI Yeast Anticancer Drug Screen. Data for the cln2 rad14 strain (AID 165);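 further: 0% = growth equal to vehicle treated cultures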; conditions: S. cerevisiae cln2 rad14 strain, at 50.0 µM, hits give high values
Method in brief: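 cln2 rad14 yeast strain; compound exposure; growth inhibition read vs vehicle controls.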

[5] = NCI Yeast Anticancer Drug Screen. Data for the bub3 strain (AID 167); conditions: S. cerevisiae bub3 mutant strain, at 50.0 µM, hits give high values
Method in brief: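 Yeast carrying a defined mutation is treated with each compound, and growth is compared with that of vehicle-exposed cells to give inhibition.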

[6] = NCI Yeast Anticancer Drug Screen. Data for the mlh1 rad18 strain (AID 175); conditions: S. cerevisiae mlh1 rad18 strain growth inhibition; at 50.0 µM; hits give high values
Method in brief: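 Yeast w/ defined DNA-repair lesions; compound exposure; growth vs vehicle controls → % inhibition.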

Measured: growth inhibition

CN(C)Cc1cn(C[Si](C)(C)C)c2ccccc12
inactive: [1] 18.6% | [2] -3.25% | [3] 7.7% | [4] 0.35% | [5] 3.75% | [6] 13.2%

CCc1nnc(CC)n1N
inactive: [1] 46.2% | [2] -7.05% | [3] 41.8% | [4] -10.6% | [5] 16.4% | [6] 38.2%

S=c1[nH]nc(COc2cccc3cccnc23)n1-c1ccccc1
inactive: [1] 12.5% | [2] 2.55% | [3] 2.05% | [4] 25.9% | [5] 13.4% | [6] 12.4%

COc1cc(/C=C(\C#N)C(N)=C(C#N)C#N)cc(O)c1O
inactive: [1] -32.5% | [2] -20.8% | [3] -19.6% | [4] 0.65% | [5] -24.3% | [6] -18.8%

NC(=O)N/N=C1\CCCCC12CCCCC2
inactive: [1] 4.3% | [2] 6.25% | [3] -4.9% | [4] -16.1% | [5] 2.2% | [6] -11.4%

CCOC(=O)/C=C/C(=O)N1CCN(C(=O)/C=C/C(=O)OCC)C(C)C1 (configuration not stated)
inactive: [1] -3.3% | [2] -40.8% | [3] -6.7% | [4] 4.25% | [5] -41.5% | [6] -15.9%

O=C(O)CCC(=O)Nc1cccc(C(F)(F)F)c1
inactive: [1] -5.9% | [2] 3.4% | [3] -3.15% | [4] -0.55% | [5] 15.2% | [6] 4.3%

NC(=O)c1c(N)nnc(-c2ccccc2)c1-c1ccccc1
inactive: [1] -6.15% | [2] -7.65% | [3] -5.75% | [4] -25.8% | [5] -3.45% | [6] -16.2%

CCCCCCOC(=O)NC1c2ccccc2Oc2ccccc21
inactive: [1] -0.35% | [2] 7.15% | [3] 10.1% | [4] -7.2% | [5] 7.45% | [6] 3.15%

CCCC(P(c1ccccc1)c1ccccc1)P(=O)(c1ccccc1)c1ccccc1 (configuration not stated)
inactive: [1] 62.7% | [2] 39.2% | [3] 39.1% | [4] 24.9% | [5] 59.4% | [6] 29.1%

N#CC1C2C1C1C=CC2n2c(=O)n(-c3ccccc3)c(=O)n21 (configuration not stated)
inactive: [1] 3% | [2] 2.5% | [3] 3.25% | [4] 27.4% | [5] 7.15% | [6] 4.95%

CC1(C)OS(=O)(=O)C=C1Br
inactive: [1] 16.7% | [2] -9.8% | [3] -4.15% | [4] -16% | [5] -8.4% | [6] -16.6%

C=NC1CCCCC1
inactive: [1] 0.95% | [2] -3.75% | [3] -10.6% | [4] 2% | [5] 14.7% | [6] 3.75%

CCOC(=O)NC(Nc1ccc([N+](=O)[O-])cc1)(C(F)(F)F)C(F)(F)F
inactive: [1] 45.4% | [2] 40.2% | [3] 22.8% | [4] 32.1% | [5] 42% | [6] 59.1%

OCc1nnn2c1CCC2
inactive: [1] 4.95% | [2] 0.05% | [3] -2.15% | [4] 11.4% | [5] 10.4% | [6] -6.25%

CCCCCCCCC[N+]12CC[N+](CCCCCCCCC)(CC1)CC2
inactive: [1] 8.2% | [2] 15.2% | [3] -4.9% | [4] 2.15% | [5] 8.8% | [6] 5.25%

CN=C(N)NC
inactive: [1] -0.1% | [2] 2.45% | [3] 15.1% | [4] 24.1% | [5] 8.55% | [6] 20.1%

CC(=O)Nc1c(C)cc(C)cc1[N+](=O)[O-]
inactive: [1] 8.05% | [2] 7.15% | [3] -12.9% | [4] 2.65% | [5] 6.4% | [6] 22.1%

COc1ccc(CC(N)C(=O)N(C)C2C(CO)OC(n3cnc4c(N(C)C)ncnc43)C2O)cc1 (configuration not stated)
inactive: [1] 5.3% | [2] -10.8% | [3] -8.7% | [4] -25.7% | [5] 2.3% | [6] -7.45%

CCC[N+]1=C/c2ccccc2OC(=O)/C=C\1[O-]
inactive: [1] -36.9% | [2] -11.3% | [3] -14.1% | [4] -8.95% | [5] 5.8% | [6] -1.1%

O=C(CCCl)Nc1c(Cl)cccc1Cl
inactive: [1] 10.2% | [2] 11.7% | [3] 8.9% | [4] 18.6% | [5] 21.1% | [6] -3.65%

O=C(CC(C(=O)O)S(=O)(=O)O)Nc1ccc(S(=O)(=O)c2ccc(NC(=O)CC(C(=O)O)S(=O)(=O)O)cc2)cc1 (configuration not stated)
inactive: [1] 2.45% | [2] 4.55% | [3] 2.55% | [4] -5.55% | [5] -7.9% | [6] -11.3%

CC1=C(C(=O)Nc2ccccc2C)C(c2ccc(N(C)C)cc2)C(C(=O)Nc2ccccc2C)=C(C)N1
inactive: [1] -27% | [2] -20% | [3] -17.4% | [4] -11.2% | [5] -8.95% | [6] -13.8%

CN(/N=C/c1ccc(Cl)c(Cl)c1)C1=NCCCCN1
inactive: [1] 1.45% | [2] -13.8% | [3] 2.15% | [4] -6.95% | [5] -15.8% | [6] -2.8%

CSc1ccc(NC(=O)C(Cl)Cl)cc1
inactive: [1] -3.35% | [2] 5.8% | [3] 5.1% | [4] 13% | [5] -15.3% | [6] 1.9%

O=C(Cc1ccccc1)NN1C(=O)C(Cl)C1c1ccccc1 (configuration not stated)
inactive: [1] -10.3% | [2] 15.2% | [3] -12.5% | [4] 4.8% | [5] -5% | [6] -2.3%

NS(=O)(=O)c1ccc(N=Cc2ccccc2)cc1
inactive: [1] 0.4% | [2] -1.35% | [3] 12.6% | [4] 5.45% | [5] 15.2% | [6] 10.1%

CCOC(=O)/C=C(/C)C#N
inactive: [1] -9.65% | [2] -3.7% | [3] -11.8% | [4] 7.4% | [5] 9.55% | [6] 2.9%

Fc1ccc(-c2ccc(Br)cc2)cc1
inactive: [1] 3.95% | [2] 3.4% | [3] 2.05% | [4] -44% | [5] 17% | [6] -3.65%

O=[N+]([O-])C(=C(N1CCCCC1)N1CCCCC1)/C(Cl)=C(\Cl)Br
inactive: [1] -31.5% | [2] 11.2% | [3] 2.7% | [4] -2% | [5] -7.15% | [6] -1.45%

CCCC(=O)C1=CC(C(C)C)CCC1C (configuration not stated)
inactive: [1] 12.6% | [2] -4.4% | [3] -4.05% | [4] -12.2% | [5] 1.15% | [6] 1%

COc1ccc(/C=C2\CCC(C)(CN(C)C)C2=O)cc1 (configuration not stated)
inactive: [1] 36.5% | [2] 14.6% | [3] 8.15% | [4] 21.1% | [5] 4.35% | [6] 43%

O=[N+]([O-])c1cccc(/C=[N+](\[O-])c2ccccc2)c1
inactive: [1] -3.45% | [2] 8.2% | [3] 13% | [4] -38.6% | [5] -16.9% | [6] 0.6%

CCOC(=O)C(=[N+]=[N-])C(=O)CN1C(=O)c2ccccc2C1=O
inactive: [1] -21.6% | [2] -7% | [3] -31.5% | [4] -7.7% | [5] 5.9% | [6] -15.9%

c1csc(-c2nccc3ccccc23)c1
inactive: [1] 1.6% | [2] 2.3% | [3] -19.2% | [4] 2.2% | [5] 7.7% | [6] 10.6%

CC(C)(C)OC(=O)N/N=C(/N)Cc1ccc(Cl)cc1
inactive: [1] -4.05% | [2] 19.4% | [3] -6.2% | [4] -13.9% | [5] -14.2% | [6] 6.4%

O=C(COc1ccc(Cl)cc1)NC(CO)(CO)CO
inactive: [1] 22.1% | [2] 16.3% | [3] 18.9% | [4] 43% | [5] 17.1% | [6] 10.8%
